The results in this text go back to PubChem BioAssay (NCATS).

The structures appear in SMILES notation. Several values for one entry are separate records, joined by “and”; a condition that tells them apart may be missing. Identical values can stand only once. Records with an inconclusive call do not appear. Unmarked numbers belong to inactive results. Activity calls are given as the source filed them. Calls follow the shape of the dose curve; as a rule, active = well fitted curve in the direction sought with a large enough effect; inconclusive = small, poorly fitted or top-dose-only effect, or another doubt; inactive = no such curve, though single readings can be large; an effect the other way counts as inactive or inconclusive. Non-standard residues stand in square brackets, D forms with d. Residues, ends and D or L forms follow the SMILES beside them. *: point of attachment. Sta = CC(C)C[C@H](N)[C@@H](O)CC(=O)O; Isovaleryl = CC(C)CC(=O)*

One may read the viability as a read-out of living cells in per cent, often relative to untreated cells.

For assay [1], the target named is Cellular tumor antigen p53 (Homo sapiens) (UniProt P04637). Kind of assay: Primary qHTS for small molecule compounds that upregulate eGFP-tagged delta133p53alpha (in N-terminal) cells. (AID 2060322). Also: nearly all actives have a fitted effect of over 75% in size.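 As to activation: series mostly up to about 56 µM; 0% = DMSO vehicle and 100% = reference activator.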 The note with it: NCI-H358 eGFP-delta133p53alpha fluorescence, 24 h; activation: stronger effect = higher value. A digest of the protocol:
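NCI-H358 cells pre-induced 24 h with 10 ng/ml doxycycline to express N-terminal eGFP-delta133p53alpha, then dosed 24 h at 37C without doxycycline; fixed, Hoechst-stained, GFP intensity by laser scanning cytometry, normalized to DMSO (0%) and 57.5 uM 5-azacytidine (100%).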
Background: qHTS replaces the single test concentration by a dilution series.

A short description of assay [2]: BET inhibitor-based combinations targeting novel dependencies in MECOM-rearranged (r) AML: SET-2 cell line (AID 2202231). Also: nearly all actives have a fitted effect of over 35% in size.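 As to viability: plate controls were DMSO treated cells for no effect and wells without cells for full effect.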 The settings on record: SET-2 AML cells viability, CellTiter-Glo luminescence, 48 h; viability: stronger effect = lower value, concentration not given here. A digest of the protocol: (§1)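 500 cells/well; 11-pt dose curve; 48 h, standard incubator; CellTiter-Glo luminescence after 15 min RT; DMSO/empty-well normalization; AUC plus Z-AUC (mean-centered within each line).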
In general terms: In ATP-based viability assays light output follows the ATP content of the culture.

The nature of assay [3]: BET inhibitor-based combinations targeting novel dependencies in MECOM-rearranged (r) AML: OCI-AML3 cell line (AID 2202232). Also: nearly all actives have a fitted effect of over 35% in size. The note with it: Potency: OCI-AML3 viability. A digest of the protocol:
as §1

Assay [4] in a line: BET inhibitor-based combinations targeting novel dependencies in MECOM-rearranged (r) AML: MV-4-11 cell line (AID 2202233). Also: nearly all actives have a fitted effect of over 45% in size. A digest of the protocol:
(§2)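 Cells were plated at 500 per well and exposed to each drug across an 11-point dose range for 48 hr at standard incubator conditions. Viability was read by CellTiter-Glo luminescence, and activity was expressed as AUC and per-cell-line Z-transformed AUC.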

The nature of assay [5]: BET inhibitor-based combinations targeting novel dependencies in MECOM-rearranged (r) AML: UCSD-AML1 cell line (AID 2202235). Also: nearly all actives have a fitted effect of over 40% in size. A digest of the protocol: as §2
Assay [6] can be described thus: BET inhibitor-based combinations targeting novel dependencies in MECOM-rearranged (r) AML: AML-191 cell line (AID 2202236; also: nearly all actives have a fitted effect of over 35% in size). A digest of the protocol:
as §1

Assay [7] in a line: BET inhibitor-based combinations targeting novel dependencies in MECOM-rearranged (r) AML: HNT-34 cell line (AID 2202234). Also: nearly all actives have a fitted effect of over 35% in size. A digest of the protocol:
as §2

Assay [8] is described as follows: BET inhibitor-based combinations targeting novel dependencies in MECOM-rearranged (r) AML: AML-194 cell line (AID 2202237; also: nearly all actives have a fitted effect of over 40% in size). A digest of the protocol: as §1
Potency is read from the fitted curve at half-maximal effect.

Cellular tumor antigen p53 (Homo sapiens), sequence (P04637 whole entry, looked up): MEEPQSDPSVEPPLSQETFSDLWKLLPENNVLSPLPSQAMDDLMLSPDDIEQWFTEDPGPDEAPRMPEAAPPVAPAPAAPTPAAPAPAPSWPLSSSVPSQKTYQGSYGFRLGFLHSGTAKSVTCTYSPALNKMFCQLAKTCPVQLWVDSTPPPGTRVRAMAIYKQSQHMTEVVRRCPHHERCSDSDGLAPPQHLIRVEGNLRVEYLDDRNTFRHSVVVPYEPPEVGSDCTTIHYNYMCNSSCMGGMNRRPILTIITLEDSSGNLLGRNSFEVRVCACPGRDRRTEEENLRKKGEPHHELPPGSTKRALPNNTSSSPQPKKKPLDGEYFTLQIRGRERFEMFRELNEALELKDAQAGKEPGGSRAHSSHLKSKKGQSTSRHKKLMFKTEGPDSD

For the compound `COc1cc([C@@H]2c3cc4c(cc3[C@H](O)[C@H]3COC(=O)[C@H]23)OCO4)cc(OC)c1OC`, the activation in assay [1] was 24.1%. Further, the Potency in assay [2] was 37.2 nM (active); in assay [3], 37.2 nM (active); in assay [4] it was 41.7 nM (active); in assay [5], 41.7 nM (active); in assay [6], 37.2 nM (active).
`C[C@](Cc1c[nH]c2ccccc12)(NC(=O)OC1C2CC3CC(C2)CC1C3)C(=O)NC[C@H](NC(=O)CCC(=O)O)c1ccccc1` (some centres not stated): in assay [1], the activation is 8.58%. In addition, the viability in assay [2] is 110%. For the same compound, the Potency entry in assay [3], in assay [4], in assay [7] and in assay [8] was “inactive” each time.
On to `COc1ccc2c3n(c(=NC(=O)c4cccnc4)nc2c1OC)CCN3`, for which the activation in assay [1] was -16.5%. In addition, the viability in assay [2] was 112%. The Potency in assay [3] was 235 nM (active); in assay [4] it was 148 nM (active); in assay [7], 332 nM (active); in assay [6] it was 468 nM (active); in assay [8] it was 1180 nM (active).
Consider `CCc1cc(-c2n[nH]c(C)c2-c2ccc3c(c2)OCCO3)c(O)cc1O`, for which, in assay [1], the activation was 2.7%. For the same compound, the Potency in assay [2] was 14800 nM (active); in assay [3], 18600 nM (active); in assay [4], 4680 nM (active); in assay [7], 14800 nM (active); in assay [8], 16600 nM (active).
As to `Cc1ccc(O)c(C(CCN(C(C)C)C(C)C)c2ccccc2)c1` (configuration not stated), the activation in assay [1] is 47.6%. Further, the viability in assay [2] was 117%. Moreover, the Potency entry in assay [3], in assay [4], in assay [7] and in assay [8] was “inactive” each time.
Turning to `C[C@@H](NCc1cc2ccccc2[nH]1)c1cccc2ccccc12`, the activation in assay [1] was -11%. Moreover, the Potency in assay [2] is 16600 nM (active); in assay [3] it was 14800 nM (active); in assay [4] it was 18600 nM (active); in assay [7], 10500 nM (active); in assay [6] it was 13200 nM (active); in assay [8], 8330 nM (active).
`CCOCC(O)COc1ccc(NC(=O)CC[S+](C)C)cc1` (configuration not stated): in assay [1], the activation was -1.78%. For the same compound, the viability in assay [2] is 62.2%. Also, the Potency entry in assay [3], in assay [4], in assay [7], in assay [6] and in assay [8] was “inactive” in each case.
In the case of `Cc1nc(-c2ccc(OCC(C)C)c(C#N)c2)sc1C(=O)O`, the activation in assay [1] is 4.32% and -8.37%. In assay [2], the viability is 109%. Besides, the Potency result in assay [3], in assay [4], in assay [5], in assay [6] and in assay [8] was “inactive” each time.
As for `CN(C)c1ccc(C(=C2C=CC(=[N+](C)C)C=C2)c2ccc(N(C)C)cc2)cc1`, in assay [1], the activation was -20.9%. In addition, the Potency is 1050 nM (active) in assay [2]; 1320 nM (active) in assay [3]; 662 nM (active) in assay [4]; 934 nM (active) in assay [7]; 934 nM (active) in assay [8].
Take `O=C(Nc1cc(Cl)cc2c1[nH]c1cnccc12)c1cccnc1`: the activation in assay [1] was 15.9%. In assay [2], the viability is 102%. The Potency result in assay [3], in assay [4], in assay [5], in assay [6] and in assay [8] was “inactive” in each case.
As to `CC(C)(Cc1ccc2ccccc2c1)NC[C@@H](O)COc1cccc(Cl)c1C#N`, the activation in assay [1] was 19.8%. Moreover, the Potency in assay [2] was 18600 nM (active); in assay [3], 16600 nM (active); in assay [4], 16600 nM (active); in assay [7], 16600 nM (active); in assay [6] it was 10500 nM (active); in assay [8], 10500 nM (active).
Take `CC(C)(C)COc1ccc(-n2cc(C(=O)O)cn2)cc1C#N`: the activation in assay [1] was -16.6%. Besides, the viability in assay [2] is 95.2%. The Potency in assay [3] was 10500 nM (active). Further, the Potency result in assay [4], in assay [7] and in assay [8] was “inactive” throughout.
For the compound `CC(C)CC(=O)N[C@H](C(=O)N[C@H](C(=O)N[C@@H](CC(C)C)[C@@H](O)CC(=O)N[C@@H](C)C(=O)N[C@@H](CC(C)C)[C@@H](O)CC(=O)O)C(C)C)C(C)C` (Isovaleryl-VV[Sta]A[Sta]-OH), the activation in assay [1] is -1.4%. Moreover, the viability in assay [2] was 117%. The Potency entry in assay [3], in assay [4], in assay [7] and in assay [8] was “inactive” each time.
Turning to `COc1ccc(C=Cc2cc(OC)c(OC)c(OC)c2)cc1NC(=O)[C@H](N)CO`, in assay [1], the activation is 7.98%. Moreover, the Potency in assay [2] was 263 nM (active); in assay [3], 296 nM (active); in assay [4] it was 296 nM (active); in assay [5], 372 nM (active); in assay [6], 332 nM (active); in assay [8], 296 nM (active).
In the case of `COc1ccc(-n2c(C)c([N+](=O)[O-])c3ccc(O)cc32)cc1`, in assay [1], the activation was -5.31%. The viability in assay [2] was 107%. In addition, the Potency entry in assay [3], in assay [5] and in assay [8] was “inactive” throughout. The figures for the Potency in assay [4] and in assay [6] were 5250 nM (active) and 6610 nM (active), respectively.
As to `O=c1oc2c(O)c(O)cc3c(=O)oc4c(O)c(O)cc1c4c23`, in assay [1], the activation is -6.69% and -19.7%. Further, in assay [2], the viability was 113%. Moreover, the Potency result in assay [3], in assay [4], in assay [5], in assay [6] and in assay [8] was “inactive” throughout.
`C#C[C@]1(O)CC[C@H]2[C@@H]3CCC4=CC(=O)CC[C@@H]4[C@H]3CC[C@@]21CC`: the activation in assay [1] was -5.86%. Besides, the viability in assay [2] was 103%. Further, the Potency entry in assay [3], in assay [7] and in assay [8] was “inactive” throughout. In addition, the Potency in assay [4] is 13200 nM (active).
In the case of `Cc1cccc(-c2nn(C(=S)Nc3ccccc3)cc2-c2ccnc3ccccc23)n1`, in assay [1], the activation was 44.1%. Besides, the viability in assay [2] was 97.5%. Moreover, the Potency entry in assay [3], in assay [4], in assay [5], in assay [6] and in assay [8] was “inactive” throughout.
For `COc1cccc2c1C(=O)c1c(O)c3c(c(O)c1C2=O)C[C@@](O)(C(=O)CO)C[C@@H]3O[C@H]1C[C@H](N)[C@H](O)[C@H](C)O1`, the Potency in assay [1] is 12300 nM (active); in assay [2], 833 nM (active); in assay [3] it was 46.8 nM (active); in assay [4], 37.2 nM (active); in assay [5] it was 93.4 nM (active); in assay [6], 186 nM (active). Also, the Potency in assay [8] was 186 nM (active).
Take `CC1(C)CCC(C)(C)c2cc(NC(=O)c3ccc(C(=O)O)cc3)ccc21`: the activation in assay [1] is -13% and 3.42%. For the same compound, the viability in assay [2] was 80.9%. The Potency entry in assay [3], in assay [5] and in assay [8] was “inactive” each time. The Potency was 1660 nM (active) in assay [7] and 2.1 nM (active) in assay [6].
